The target of test [1] is Serine/threonine-protein kinase SIK1 (Homo sapiens) (UniProt P57059). The conditions noted are these: at 10 µM.
The target in test [2] is SRSF protein kinase 1 (Homo sapiens) (UniProt Q96SB4). Conditions: at 1 µM.
Test [3] shares this target. Conditions: at 10 µM.
Test [4] deals with SRSF protein kinase 2 (Homo sapiens) (UniProt P78362). The conditions noted are these: at 1 µM.
The target is the same in test [5]. Conditions: at 10 µM.
Test [6] has as its target Serine/threonine-protein kinase 33 (Homo sapiens) (UniProt Q9BYT3). Conditions: at 1 µM.
The target is the same in test [7]. The conditions noted are these: at 10 µM.
Test [8] concerns the target Serine/threonine-protein kinase PLK2 (Homo sapiens) (UniProt Q9NYY3). The conditions noted are these: at 10 µM.
In test [9] the target is Tyrosine-protein kinase SYK (Homo sapiens) (UniProt P43405). The conditions noted are these: at 1 µM.
Test [10] shares this target. Conditions: at 10 µM.
Test [11] concerns the target T1, Mitogen-activated protein kinase kinase kinase 7 (Homo sapiens) (UniProt O43318).
T1 sequence (whole entry): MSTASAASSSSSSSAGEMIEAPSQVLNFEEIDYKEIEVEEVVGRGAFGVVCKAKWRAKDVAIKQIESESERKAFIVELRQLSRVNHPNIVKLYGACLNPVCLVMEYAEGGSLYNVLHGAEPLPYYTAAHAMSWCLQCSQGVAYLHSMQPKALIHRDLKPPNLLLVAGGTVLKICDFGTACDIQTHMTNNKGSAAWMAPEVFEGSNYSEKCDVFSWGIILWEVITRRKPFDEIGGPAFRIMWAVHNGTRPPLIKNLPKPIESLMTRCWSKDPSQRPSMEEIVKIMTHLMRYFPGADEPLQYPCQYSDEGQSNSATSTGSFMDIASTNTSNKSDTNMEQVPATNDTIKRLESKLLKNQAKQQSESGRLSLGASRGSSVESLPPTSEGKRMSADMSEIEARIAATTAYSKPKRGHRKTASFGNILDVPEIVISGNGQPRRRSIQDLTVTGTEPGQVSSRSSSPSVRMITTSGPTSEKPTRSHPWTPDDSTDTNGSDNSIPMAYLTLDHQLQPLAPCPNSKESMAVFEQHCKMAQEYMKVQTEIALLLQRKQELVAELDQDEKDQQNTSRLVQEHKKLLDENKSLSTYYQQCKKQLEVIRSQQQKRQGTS
Conditions: at 1 µM.

Test [12] concerns the target T1, Mitogen-activated protein kinase kinase kinase 7 (Homo sapiens). Conditions: at 10 µM.
Test [13] concerns the target T2, Serine/threonine-protein kinase TAO1 (Homo sapiens) (UniProt Q7L7X3).
T2 sequence (whole entry): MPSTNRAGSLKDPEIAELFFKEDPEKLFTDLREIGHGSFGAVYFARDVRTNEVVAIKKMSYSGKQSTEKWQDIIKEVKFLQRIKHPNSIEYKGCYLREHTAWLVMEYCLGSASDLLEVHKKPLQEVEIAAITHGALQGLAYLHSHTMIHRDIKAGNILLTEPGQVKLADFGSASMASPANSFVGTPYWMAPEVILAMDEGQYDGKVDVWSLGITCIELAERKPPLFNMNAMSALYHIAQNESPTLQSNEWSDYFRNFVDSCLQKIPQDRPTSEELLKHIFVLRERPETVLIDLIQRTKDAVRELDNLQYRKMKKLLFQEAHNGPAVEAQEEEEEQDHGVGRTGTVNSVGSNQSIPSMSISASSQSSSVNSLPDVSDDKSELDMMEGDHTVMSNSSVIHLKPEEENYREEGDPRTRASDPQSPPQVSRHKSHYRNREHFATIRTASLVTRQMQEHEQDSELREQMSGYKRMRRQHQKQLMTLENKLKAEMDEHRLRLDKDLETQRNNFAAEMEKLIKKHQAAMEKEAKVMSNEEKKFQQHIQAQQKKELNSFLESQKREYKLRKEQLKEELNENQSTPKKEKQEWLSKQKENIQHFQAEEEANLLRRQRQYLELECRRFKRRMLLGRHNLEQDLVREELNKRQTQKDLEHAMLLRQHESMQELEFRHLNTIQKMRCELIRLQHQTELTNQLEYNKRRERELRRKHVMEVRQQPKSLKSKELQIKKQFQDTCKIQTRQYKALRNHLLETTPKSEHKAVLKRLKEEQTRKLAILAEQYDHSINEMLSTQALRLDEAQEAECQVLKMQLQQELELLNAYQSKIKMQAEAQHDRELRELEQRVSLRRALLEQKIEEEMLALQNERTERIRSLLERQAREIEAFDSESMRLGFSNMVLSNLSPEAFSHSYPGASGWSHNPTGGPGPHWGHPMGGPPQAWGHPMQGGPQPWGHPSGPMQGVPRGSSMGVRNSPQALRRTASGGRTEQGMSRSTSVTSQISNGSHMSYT
The conditions noted are these: at 10 µM.

Test [14] has as its target T3, Serine/threonine-protein kinase TAO2 (Homo sapiens) (UniProt Q9UL54).
T3 sequence (whole entry): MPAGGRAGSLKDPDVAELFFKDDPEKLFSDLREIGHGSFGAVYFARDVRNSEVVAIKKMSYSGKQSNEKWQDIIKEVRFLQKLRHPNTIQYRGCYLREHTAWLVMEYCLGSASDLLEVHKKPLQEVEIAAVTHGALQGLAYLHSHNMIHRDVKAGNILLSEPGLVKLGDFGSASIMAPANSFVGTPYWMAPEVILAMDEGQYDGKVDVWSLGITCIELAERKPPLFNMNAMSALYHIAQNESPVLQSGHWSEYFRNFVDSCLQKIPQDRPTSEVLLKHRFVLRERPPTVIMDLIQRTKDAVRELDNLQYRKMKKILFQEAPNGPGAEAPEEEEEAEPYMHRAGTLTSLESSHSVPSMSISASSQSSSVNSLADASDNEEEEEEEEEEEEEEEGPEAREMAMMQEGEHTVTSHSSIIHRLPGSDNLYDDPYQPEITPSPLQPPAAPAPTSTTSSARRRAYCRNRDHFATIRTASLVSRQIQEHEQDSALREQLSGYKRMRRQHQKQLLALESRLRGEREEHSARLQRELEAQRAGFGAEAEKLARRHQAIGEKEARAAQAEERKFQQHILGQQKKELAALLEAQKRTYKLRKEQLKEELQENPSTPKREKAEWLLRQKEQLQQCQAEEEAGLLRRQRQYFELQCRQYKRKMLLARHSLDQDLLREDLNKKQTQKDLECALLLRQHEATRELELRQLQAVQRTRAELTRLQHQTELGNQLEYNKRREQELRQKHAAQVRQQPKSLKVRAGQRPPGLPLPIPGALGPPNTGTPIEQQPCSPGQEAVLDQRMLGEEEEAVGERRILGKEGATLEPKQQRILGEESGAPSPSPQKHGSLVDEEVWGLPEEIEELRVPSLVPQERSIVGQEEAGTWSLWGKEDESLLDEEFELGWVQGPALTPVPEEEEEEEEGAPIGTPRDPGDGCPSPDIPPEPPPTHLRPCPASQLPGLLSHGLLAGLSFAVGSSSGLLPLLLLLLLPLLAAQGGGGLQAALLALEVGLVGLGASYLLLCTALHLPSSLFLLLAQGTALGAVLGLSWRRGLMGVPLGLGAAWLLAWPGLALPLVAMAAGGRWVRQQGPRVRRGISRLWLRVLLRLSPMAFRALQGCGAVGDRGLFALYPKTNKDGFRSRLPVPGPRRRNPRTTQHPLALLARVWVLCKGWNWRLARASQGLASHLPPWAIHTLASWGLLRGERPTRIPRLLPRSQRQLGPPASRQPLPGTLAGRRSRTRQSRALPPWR
Conditions: at 10 µM.

In test [15] the target is T4, Serine/threonine-protein kinase TAO3 (Homo sapiens) (UniProt Q9H2K8).
T4 sequence (whole entry): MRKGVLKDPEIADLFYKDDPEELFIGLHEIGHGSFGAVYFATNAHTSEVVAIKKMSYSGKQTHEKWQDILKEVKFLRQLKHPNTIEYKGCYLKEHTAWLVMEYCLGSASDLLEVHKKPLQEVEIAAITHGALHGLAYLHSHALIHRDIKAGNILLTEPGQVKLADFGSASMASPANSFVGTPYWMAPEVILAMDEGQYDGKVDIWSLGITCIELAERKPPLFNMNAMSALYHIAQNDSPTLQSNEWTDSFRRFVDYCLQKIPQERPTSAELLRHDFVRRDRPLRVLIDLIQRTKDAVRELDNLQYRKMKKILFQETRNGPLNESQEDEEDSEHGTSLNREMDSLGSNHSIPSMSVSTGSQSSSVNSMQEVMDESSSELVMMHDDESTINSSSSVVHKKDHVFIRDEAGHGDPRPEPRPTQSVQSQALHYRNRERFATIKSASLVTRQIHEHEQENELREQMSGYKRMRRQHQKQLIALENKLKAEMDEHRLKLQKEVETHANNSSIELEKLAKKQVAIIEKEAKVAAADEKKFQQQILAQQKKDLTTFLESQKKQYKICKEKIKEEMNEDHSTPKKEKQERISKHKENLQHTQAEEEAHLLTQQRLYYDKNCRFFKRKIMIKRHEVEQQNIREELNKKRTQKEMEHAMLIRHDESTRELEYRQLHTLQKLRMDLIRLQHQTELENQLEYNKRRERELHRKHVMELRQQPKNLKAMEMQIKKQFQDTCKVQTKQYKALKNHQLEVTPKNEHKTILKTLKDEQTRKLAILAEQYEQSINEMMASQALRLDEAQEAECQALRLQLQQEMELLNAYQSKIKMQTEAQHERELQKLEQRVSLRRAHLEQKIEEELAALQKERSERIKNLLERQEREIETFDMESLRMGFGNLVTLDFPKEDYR
The conditions noted are these: at 10 µM.

Test [16] has as its target T5, Serine/threonine-protein kinase TBK1 (Homo sapiens) (UniProt Q9UHD2).
T5 sequence (whole entry): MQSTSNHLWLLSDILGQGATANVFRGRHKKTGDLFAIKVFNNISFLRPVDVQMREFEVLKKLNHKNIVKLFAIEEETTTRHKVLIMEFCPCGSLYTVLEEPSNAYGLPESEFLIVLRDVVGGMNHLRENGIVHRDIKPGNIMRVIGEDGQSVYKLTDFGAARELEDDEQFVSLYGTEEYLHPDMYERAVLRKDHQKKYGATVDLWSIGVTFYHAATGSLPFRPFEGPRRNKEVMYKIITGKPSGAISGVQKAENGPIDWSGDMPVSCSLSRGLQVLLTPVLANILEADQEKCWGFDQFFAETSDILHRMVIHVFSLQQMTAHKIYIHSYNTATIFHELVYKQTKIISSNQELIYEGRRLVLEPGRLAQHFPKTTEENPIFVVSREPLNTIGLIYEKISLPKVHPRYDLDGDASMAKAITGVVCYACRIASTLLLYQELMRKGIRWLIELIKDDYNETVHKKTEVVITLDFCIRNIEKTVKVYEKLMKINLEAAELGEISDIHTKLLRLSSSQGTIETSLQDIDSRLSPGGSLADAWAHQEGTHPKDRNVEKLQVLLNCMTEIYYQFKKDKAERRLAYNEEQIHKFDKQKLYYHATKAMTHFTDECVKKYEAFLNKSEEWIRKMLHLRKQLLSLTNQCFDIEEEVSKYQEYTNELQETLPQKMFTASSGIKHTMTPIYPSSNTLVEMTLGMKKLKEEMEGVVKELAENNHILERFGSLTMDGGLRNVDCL
Conditions: at 1 µM.

For test [17], the target named is Serine/threonine-protein kinase PLK2 (Homo sapiens) (UniProt Q9NYY3). The conditions noted are these: at 1 µM.
Test [18] has as its target T3, Serine/threonine-protein kinase TAO2 (Homo sapiens). Conditions: at 1 µM.
Test [19] addresses T4, Serine/threonine-protein kinase TAO3 (Homo sapiens). The conditions noted are these: at 1 µM.
The target in test [20] is T2, Serine/threonine-protein kinase TAO1 (Homo sapiens). Conditions: at 1 µM.

Chain of SRSF protein kinase 1 (Homo sapiens) (Q96SB4 whole entry): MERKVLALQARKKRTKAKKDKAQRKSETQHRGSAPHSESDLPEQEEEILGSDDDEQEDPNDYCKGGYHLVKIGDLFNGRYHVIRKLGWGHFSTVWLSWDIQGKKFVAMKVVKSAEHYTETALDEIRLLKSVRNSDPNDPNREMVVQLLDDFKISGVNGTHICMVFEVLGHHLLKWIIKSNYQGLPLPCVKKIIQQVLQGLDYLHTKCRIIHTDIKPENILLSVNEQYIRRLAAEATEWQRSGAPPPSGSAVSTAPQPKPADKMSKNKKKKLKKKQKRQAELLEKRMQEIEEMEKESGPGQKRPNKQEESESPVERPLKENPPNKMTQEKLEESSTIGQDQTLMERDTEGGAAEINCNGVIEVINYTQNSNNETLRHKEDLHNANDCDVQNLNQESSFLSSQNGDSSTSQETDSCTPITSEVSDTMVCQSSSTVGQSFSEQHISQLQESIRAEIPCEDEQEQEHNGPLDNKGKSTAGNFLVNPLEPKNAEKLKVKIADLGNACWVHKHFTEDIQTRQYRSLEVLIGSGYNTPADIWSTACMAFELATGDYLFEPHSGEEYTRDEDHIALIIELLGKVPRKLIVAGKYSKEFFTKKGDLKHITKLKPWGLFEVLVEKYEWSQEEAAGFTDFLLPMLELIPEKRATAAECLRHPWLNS
Chain of Serine/threonine-protein kinase SIK1 (Homo sapiens) (P57059 whole entry): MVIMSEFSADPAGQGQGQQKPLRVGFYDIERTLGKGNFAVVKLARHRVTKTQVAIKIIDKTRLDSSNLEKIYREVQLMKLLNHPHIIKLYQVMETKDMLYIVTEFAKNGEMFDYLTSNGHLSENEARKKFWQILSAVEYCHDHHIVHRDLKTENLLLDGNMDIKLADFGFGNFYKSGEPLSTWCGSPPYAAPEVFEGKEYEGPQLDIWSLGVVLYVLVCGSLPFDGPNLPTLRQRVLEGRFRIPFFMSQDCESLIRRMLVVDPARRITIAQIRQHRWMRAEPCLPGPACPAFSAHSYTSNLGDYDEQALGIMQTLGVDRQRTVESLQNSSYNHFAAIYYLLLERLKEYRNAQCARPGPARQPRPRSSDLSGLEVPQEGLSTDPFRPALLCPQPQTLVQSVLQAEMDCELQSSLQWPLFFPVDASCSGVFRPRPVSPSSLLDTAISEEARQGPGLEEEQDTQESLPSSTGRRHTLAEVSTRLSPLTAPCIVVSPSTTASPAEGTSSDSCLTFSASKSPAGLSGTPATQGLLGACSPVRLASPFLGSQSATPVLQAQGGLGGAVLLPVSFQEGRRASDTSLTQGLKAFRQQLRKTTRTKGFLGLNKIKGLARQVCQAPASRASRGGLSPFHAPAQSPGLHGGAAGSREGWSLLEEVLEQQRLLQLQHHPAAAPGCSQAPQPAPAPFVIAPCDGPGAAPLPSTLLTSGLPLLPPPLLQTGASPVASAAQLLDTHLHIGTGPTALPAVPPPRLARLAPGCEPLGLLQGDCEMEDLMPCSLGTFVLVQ
Chain of SRSF protein kinase 2 (Homo sapiens) (P78362 whole entry, looked up): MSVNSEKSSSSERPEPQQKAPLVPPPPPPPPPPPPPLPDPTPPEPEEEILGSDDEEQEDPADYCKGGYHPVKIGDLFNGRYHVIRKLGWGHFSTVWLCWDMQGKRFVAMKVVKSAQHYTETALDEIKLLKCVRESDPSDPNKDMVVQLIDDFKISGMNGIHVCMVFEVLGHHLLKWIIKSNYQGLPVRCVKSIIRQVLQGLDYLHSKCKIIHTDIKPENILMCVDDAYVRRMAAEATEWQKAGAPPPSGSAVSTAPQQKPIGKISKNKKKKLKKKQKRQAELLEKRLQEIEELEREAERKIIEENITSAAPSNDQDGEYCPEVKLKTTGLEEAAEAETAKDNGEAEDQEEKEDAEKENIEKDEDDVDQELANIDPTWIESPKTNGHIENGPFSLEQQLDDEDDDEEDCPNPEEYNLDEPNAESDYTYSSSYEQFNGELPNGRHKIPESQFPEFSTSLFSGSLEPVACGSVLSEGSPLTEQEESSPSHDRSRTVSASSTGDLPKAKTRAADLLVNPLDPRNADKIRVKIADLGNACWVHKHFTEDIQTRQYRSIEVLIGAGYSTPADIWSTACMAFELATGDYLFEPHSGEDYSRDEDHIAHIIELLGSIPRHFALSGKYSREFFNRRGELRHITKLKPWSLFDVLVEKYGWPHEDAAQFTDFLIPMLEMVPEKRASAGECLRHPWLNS
Chain of Serine/threonine-protein kinase PLK2 (Homo sapiens) (Q9NYY3 whole entry, looked up): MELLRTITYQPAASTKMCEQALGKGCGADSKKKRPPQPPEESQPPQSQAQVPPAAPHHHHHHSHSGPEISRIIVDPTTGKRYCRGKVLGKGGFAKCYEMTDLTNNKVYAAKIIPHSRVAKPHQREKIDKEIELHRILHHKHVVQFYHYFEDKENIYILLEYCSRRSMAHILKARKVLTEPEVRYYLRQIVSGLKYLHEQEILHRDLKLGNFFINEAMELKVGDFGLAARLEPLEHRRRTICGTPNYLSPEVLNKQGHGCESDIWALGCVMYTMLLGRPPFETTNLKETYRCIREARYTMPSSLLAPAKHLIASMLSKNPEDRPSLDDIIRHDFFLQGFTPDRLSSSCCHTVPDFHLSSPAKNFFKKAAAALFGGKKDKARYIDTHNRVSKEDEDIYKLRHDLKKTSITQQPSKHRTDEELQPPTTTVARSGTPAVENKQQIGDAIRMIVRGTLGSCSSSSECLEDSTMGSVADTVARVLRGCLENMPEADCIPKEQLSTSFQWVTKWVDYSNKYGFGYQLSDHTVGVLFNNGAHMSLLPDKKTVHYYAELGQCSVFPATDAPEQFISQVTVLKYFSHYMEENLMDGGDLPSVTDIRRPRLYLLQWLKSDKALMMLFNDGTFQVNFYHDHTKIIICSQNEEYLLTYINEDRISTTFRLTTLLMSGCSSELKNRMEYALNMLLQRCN
Chain of Serine/threonine-protein kinase 33 (Homo sapiens) (Q9BYT3 whole entry, looked up): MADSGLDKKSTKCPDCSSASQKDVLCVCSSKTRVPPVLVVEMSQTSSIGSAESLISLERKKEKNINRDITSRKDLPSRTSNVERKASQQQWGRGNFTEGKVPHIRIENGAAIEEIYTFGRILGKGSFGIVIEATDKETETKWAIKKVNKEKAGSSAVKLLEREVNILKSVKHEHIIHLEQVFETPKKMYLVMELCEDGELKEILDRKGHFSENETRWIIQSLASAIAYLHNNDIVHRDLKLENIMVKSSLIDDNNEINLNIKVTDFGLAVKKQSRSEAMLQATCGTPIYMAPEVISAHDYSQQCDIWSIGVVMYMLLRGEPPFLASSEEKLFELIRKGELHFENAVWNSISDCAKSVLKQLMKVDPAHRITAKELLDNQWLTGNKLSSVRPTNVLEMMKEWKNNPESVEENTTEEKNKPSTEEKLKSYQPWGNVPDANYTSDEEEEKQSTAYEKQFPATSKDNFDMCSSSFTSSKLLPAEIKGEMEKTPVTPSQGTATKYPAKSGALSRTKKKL

For `Cc1cc(Nc2nc(-c3ccccc3)nc3ccccc23)n[nH]1`, the residual activity in test [1] is 10%; in test [2], 73%; in test [3] it was 15%; in test [4], 67%; in test [5], 17%; in [6], 77%. Moreover, the residual activity turned out to be 24% in test [7]; 56% in test [8]; 16% in test [9]; 3% in test [10]; 67% in test [11]; 40% in test [12]. For the same molecule, the residual activity in test [13] came to 51%; in [14], 45%; in test [15], 67%; in test [16] it was 19%.
For the molecule `Cn1cnc2cc3c(Nc4cccc(Br)c4)ncnc3cc21`, the residual activity in [1] stood at 9%; in [2], 100%; in [3], 91%; in [4], 94%; in test [5], 87%; in [6] it was 93%. The residual activity in test [7] was 95%; in test [17] it was 106%; in test [8], 98%; in test [9] it was 129%; in [10], 86%; in test [11], 98%. Also, the residual activity is 106% in test [12]; 73% in test [13]; 98% in test [18]; 98% in test [14]; 94% in test [19]; 93% in test [15]. Besides, the residual activity in test [16] is 83%.
With `CO[C@@H]1[C@H](N(C)C(=O)c2ccccc2)C[C@H]2O[C@]1(C)n1c3ccccc3c3c4c(c5c6ccccc6n2c5c31)C(=O)NC4`, the residual activity in test [1] worked out at 2%; in [2], 78%; in test [3], 55%; in test [4], 64%; in [5] it was 48%; in [6], 25%. In addition, the residual activity in [7] came to 13%; in [17] it was 100%; in test [8], 86%; in test [9], 2%; in test [10], 3%; in test [20], 50%. The residual activity in test [13] worked out at 17%; in test [18] it was 83%; in test [14] it was 47%; in test [19], 42%; in test [15], 29%; in test [16], 2%.
Consider `Cc1cncc2cccc(S(=O)(=O)N3CCCN(C(=O)CN)C[C@H]3C)c12`, for which the residual activity stood at 90% in test [1]; 94% in test [4]; 94% in test [5]; 93% in [8]; 85% in test [10]; 88% in [11]. Moreover, the residual activity came out at 83% in test [12]; 81% in test [20]; 28% in test [13]; 93% in [19]; 65% in test [15]; 68% in test [16].

The record behind these values is ChEMBL document CHEMBL2218924, “A broad activity screen in support of a chemogenomic map for kinase signalling research and drug discovery” (Biochem J, 2013).
